BCR signal inh – blocks chronic active B-cell receptor signaling; 340,000 compounds, 0.05% hits; Potency, µM (highest dose often 46.1 µM), most hits filed as inhibitors; ABC-DLBCL IkBa-CBG/CBR reporter, luminescence ratio, 4 h; active = well fitted inhibition curve with a large enough effect in the signal ratio, with a control signal flat, not every such curve was filed as active; inconclusive = small, poorly fitted or top-dose-only effect, or effect the other way, or a change in a side signal; the % refers to the signal ratio
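TMD8 human ABC-DLBCL cells with doxycycline-inducible IκBα–green luciferase fusion and unfused red luciferase, in 0.5% FBS medium; compounds up to 46 uM, 4 h at 37C. Green/red luminescence ratio, filter-overlap corrected, fitted to concentration-response curves.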
TCR act – T cell receptor activation | primary human leukocytes, anti-CD3, IL-2 HTRF, 48 h | Potency, µM (doses to about 9.22 µM), most hits filed as activators | 330,000 tested, under 10 active | AID 504894
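TCR engagement came from a-CD3 beads alone, with compounds added to primary human leukocytes for 48 hr. Secreted IL-2 bridged europium cryptate- and d2-labelled anti-IL-2 antibodies, giving FRET emission at 665nm after 320nm excitation.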
CCT modulator – changes cytosolic chaperonin activity | purified chaperonin ATPase assay, HTRF ADP detection, 30 min | activity change, % (no concentration beside the values), hits read low | 360,000 compounds, 0.3% hits | AID 651819; in the data active = activity change below about -30%
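First, chaperonin was dispensed at 40 nM or 20 nM final depending on batch activity. Next, compounds were pinned at 76 uM and ATP added at 10 uM. After 30 min at 37 °C, ADP detection reagents ran 30 min at ambient temperature.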
Tb PFK inh-1 – blocks T. brucei phosphofructokinase; O15648; T. brucei PFK, ADP-Glo luminescence; Potency, µM (doses to about 57.5 µM), actives largely listed as inhibitors; 330,000 compounds, 0.17% hits; AID 485367; note: nearly all actives have a fitted effect of over 60% in size
Target sequence (O15648 whole entry, looked up): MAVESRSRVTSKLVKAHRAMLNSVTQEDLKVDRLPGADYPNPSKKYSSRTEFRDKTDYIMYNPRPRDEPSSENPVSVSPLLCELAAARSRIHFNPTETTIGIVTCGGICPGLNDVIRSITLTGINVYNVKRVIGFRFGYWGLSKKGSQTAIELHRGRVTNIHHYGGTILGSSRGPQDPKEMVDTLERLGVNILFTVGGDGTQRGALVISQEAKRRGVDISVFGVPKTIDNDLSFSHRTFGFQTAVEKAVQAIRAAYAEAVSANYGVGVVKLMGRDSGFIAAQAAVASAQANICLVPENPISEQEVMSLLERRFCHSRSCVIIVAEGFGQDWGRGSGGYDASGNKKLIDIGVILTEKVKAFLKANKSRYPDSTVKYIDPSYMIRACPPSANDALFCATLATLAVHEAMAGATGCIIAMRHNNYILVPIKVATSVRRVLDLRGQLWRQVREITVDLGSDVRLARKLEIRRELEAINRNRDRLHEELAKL
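ADP-Glo luminescence quantified ADP after 45 min at room temperature, with 1.25 nM T. brucei PFK, 0.1 mM ATP and 0.5 mM fructose-6-phosphate in pH 8.0 TEA buffer. qHTS titrations up to 57 µM; curves classified by quality.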
ASM inhibitor – blocks human secretory acid sphingomyelinase; P17405; placental ASM, HMU-PC fluorogenic substrate, 60 min; 340,000 compounds, 0.006% hits; Potency, µM (series often up to 57.5 µM), hits mostly inhibitors
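Steps: dispense placental human ASM, pin compound, wait 10 min at room temperature, add HMU-PC0 substrate at 9 uM final, incubate 60 min at 37 °C, add stop solution raising pH to 10, read fluorescence.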
TbPFK ATP – orthogonal confirmation of T. brucei phosphofructokinase inhibitors; shares compounds with Tb PFK inh-1; Tb PFK enzyme, ATP depletion, Kinase-Glo Plus luminescence; Potency, µM (doses to about 57.5 µM); 1,100 compounds, 47% hits; AID 504636; calls by dose curve; note: nearly all actives have a fitted effect of over 60% in size
Tb PFK inh-2 – T. brucei PFK enzyme inhibition, hit validation. shares compounds with Tb PFK inh-1. purified T. brucei PFK, ADP-Glo luminescence, 45 min. Potency, µM (top dose mostly 57.5 µM), usual class: inhibitors. 1,100 compounds, 41% hits. AID 504637; note: nearly all actives have a fitted effect of over 60% in size
Hits are given with their value; i = inactive; ? = inconclusive; nt = not tested or not shown. Only some compounds are listed: those with a hit (about 0.49% of all), similar ones and a draw of the others. Unless noted, calls come from the whole dose curve; as a rule, active = well fitted curve in the direction sought with a large enough effect; inconclusive = small, poorly fitted or top-dose-only effect, or another doubt; inactive = no such curve, though single readings can be large; an effect the other way counts as inactive or inconclusive.

SMILES	BCR signal inh	TCR act	CCT modulator	Tb PFK inh-1	ASM inhibitor	TbPFK ATP	Tb PFK inh-2
CCn1c(C)nc2cc(C(=O)N/N=C/c3ccc(O)c(O)c3O)ccc21	i	i	i	?	i	?	?
C[C@]1(O)CCC2C3CC[C@H]4C[C@@H](OC(=O)[C@@H](N)CCCCN)CC[C@]4(C)C3CC[C@@]21C (stereo partly drawn)	nt	nt	i	nt	nt	nt	nt
COc1ccccc1N1CCN(CCc2c[nH]c3cc4c(cc23)OCO4)CC1	nt	i	i	nt	i	nt	nt
COc1ccc(S(=O)(=O)NNC(=O)c2cc3cc4ccccc4nc3s2)cc1	?	nt	i	?	?	i	?
Cc1cccc(NCc2ccc([N+](=O)[O-])s2)c1	i	nt	i	?	i	21.3µM	?
COc1ccc(C(SCC(NC(=O)OCc2ccccc2)C(=O)O)c2ccc(OC)cc2)cc1 (stereo not drawn)	nt	nt	i	nt	nt	nt	nt
O=C(O)c1cccc(-n2sc3ccccc3c2=O)c1	?	i	i	6.01µM	i	15.1µM	16.9µM
CCC1(CC)C(=O)NC(=O)N(CCc2ccccn2)C1=O	nt	i	i	nt	i	nt	nt
S=C(NCCCN1CCOCC1)N1CCN(c2cccc(Cl)c2)CC1	?	i	i	?	i	21.3µM	26.9µM
Cc1ccccc1C(=O)NC(C(N)=O)P(=O)(OC(C)C)OC(C)C (stereo not drawn)	?	i	i	i	i	nt	nt
COc1ccc(N=C2S/C(=C\c3ccc(OCC(=O)O)cc3)C(=O)N2CCc2c[nH]c3ccccc23)cc1	i	i	i	1.07µM	i	?	?
N=C1SCC(=O)N1c1ncc(Cc2cccc(Cl)c2)s1	?	i	i	?	i	23.9µM	?
CSc1nc(=S)c2[nH]c(=S)[nH]c2[nH]1	i	i	i	?	i	5.36µM	19µM
NC(=O)N/N=C1\c2ccccc2-c2c(C(N)=O)cccc21	i	i	i	?	i	i	i
COc1ccccc1/C=C/C=C(\C#N)C(=O)NC(C)c1ccccc1 (stereo not drawn)	?	i	i	i	i	nt	nt
Cc1c(Cl)cccc1NC(=O)C(=O)NNC(=O)c1ccccc1F	i	i	i	?	i	i	?
O=[N+]([O-])/C=C\c1ccc(N2CCCC2)c(F)c1	?	i	i	?	i	2.39µM	6.01µM
O=C(N/N=C/c1c(O)n(Cc2ccc(F)cc2)c(=S)[nH]c1=O)c1ccncc1	i	i	i	i	i	nt	nt
Cc1cccc(-n2c(-c3ccco3)nc3ccccc3c2=O)n1	i	i	i	i	i	nt	nt
O=C(NC1CCCC1)c1ccc(CSc2nc3ccncc3n2Cc2ccc(F)cc2)cc1	i	i	i	?	i	?	26.9µM
N#CC1c2ccccc2-n2nncc2CN1C(=O)c1ccccc1F (stereo not drawn)	nt	nt	i	nt	nt	nt	nt
COC(=O)C1=C(c2ccc(OCc3ccccc3)cc2)C[C@@H]2CC[C@H]1N2C(=O)NCc1ccc(F)cc1	nt	nt	i	nt	nt	nt	nt
CC(C)NC(=S)NNc1nc2ccccc2s1	?	i	i	?	i	8.49µM	7.57µM
Cc1ccc(-n2sc3ccccc3c2=O)cc1S(=O)(=O)N1CCCCC1	?	i	i	13.5µM	i	?	6.75µM
c1ccc2c(c1)CN(Cc1ccc3c(c1)OCO3)Cc1cnnn1-2	nt	nt	i	nt	nt	nt	nt
SMILES	BCR signal inh	TCR act	CCT modulator	Tb PFK inh-1	ASM inhibitor	TbPFK ATP	Tb PFK inh-2
O=C(Oc1ccc2cc(Br)ccc2c1)N1CCCCCC1	?	i	nt	i	nt	nt	nt
COc1ccccc1OCc1nnc(SCC(=O)NCc2ccco2)n1Cc1ccco1	i	i	i	?	i	7.57µM	7.57µM
CN(C(=O)Oc1cccc2ccccc12)C1C=CCC1 (stereo not drawn)	nt	i	i	nt	i	nt	nt
Cc1cc(NS(=O)(=O)c2ccc(NC(=S)NCc3ccccc3)cc2)no1	i	i	i	19µM	i	23.9µM	?
Cc1cc(SCC(=O)NC(=O)NCc2ccco2)nc2c(C)cccc12	i	i	i	?	i	?	?
CS(=O)(=O)NNP(=O)(NNS(C)(=O)=O)NC(=O)c1ccccc1	?	i	i	i	i	nt	nt
O=C(O)c1cc(N2N=C(C(F)(F)F)/C(=C/C=C/c3ccco3)C2=O)ccc1Cl	?	i	i	16.9µM	i	4.78µM	5.36µM
Cc1ccc(/C=c2\sc3nc(-c4ccco4)nn3c2=O)o1	?	i	i	21.3µM	i	?	?
CC(=O)OC1C(O)C2=C3C4(C)C1C(C)(C)C(=O)CC4C3(O)C(OC(C)=O)C1(CC1C)C2=O (stereo not drawn)	nt	nt	i	nt	nt	nt	nt
Cc1cccc(N2CCN(C(=S)c3ccc([N+](=O)[O-])cc3)CC2)c1	i	i	i	?	i	23.9µM	?
CCC1(CCCC(=O)c2ccc(F)cc2)C(=O)NC(=S)NC1=O	i	i	i	i	i	nt	nt
S=C(NCc1ccccc1)N1CCN(c2cccc(Cl)c2)CC1	i	i	i	26.9µM	i	23.9µM	26.9µM
CCCC1(CC(C)C)C(=O)NC(=S)NC1=O	nt	i	i	nt	i	nt	nt
COCCn1c(SCCN2CCOCC2)nc2c1c(=O)[nH]c(=O)n2C	i	i	i	?	i	21.3µM	33.8µM
Cc1cccc(N2CCN(C(=O)Cn3sc4nc(C)cc(C)c4c3=O)CC2C)c1 (stereo not drawn)	i	i	i	15.1µM	i	i	i
COc1ccc(C(c2nnnn2-c2c(C)cccc2C)N2CCC(n3c(=O)[nH]c4ccccc43)CC2)cc1 (stereo not drawn)	nt	nt	i	nt	nt	nt	nt
Cc1ccc(-c2c[n+](Cc3cccc(Cl)c3)c3n2CCC3)cc1	i	i	i	?	i	?	?
N#Cc1c(F)cccc1NCc1cccs1	?	i	i	?	i	?	?
CCN(CC)C(=O)c1ccc(NC(=O)COc2ccc([N+](=O)[O-])cc2Cl)cc1	i	i	i	i	i	nt	nt
Cc1cc(NS(=O)(=O)c2ccc(NC(=O)COc3ccc(Cl)cc3)cc2)no1	?	i	i	5.36µM	i	1.69µM	3.79µM
COc1cc(C)c(NC(=O)C(=S)NCCc2ccccc2)cc1C	i	i	i	?	i	23.9µM	?
COc1ccccc1/C=C1\SC(=S)N(CCC(=O)NCCc2ccc(O)cc2)C1=O	?	i	i	i	i	nt	nt
O=C(O)c1ccc(N=Nc2c(O)[nH]c3cc(Cl)ccc23)cc1	?	i	i	?	i	i	?
C[C@]12CC[C@H](O)CC1=CCC1C2CC[C@@]2(C)C1CC[C@@H]2OCc1ccccc1 (stereo partly drawn)	i	i	-32.3	i	i	nt	nt
O=S1(=O)CCOC(CO)CN1Cc1ccc(Cl)c(Cl)c1 (stereo not drawn)	i	i	i	?	i	?	?
N=C1SCC(=O)N1Cc1ccccc1	i	i	i	i	i	nt	nt
O=C(CCC(=O)c1cccs1)Nc1ccccc1F	?	i	i	i	i	nt	nt
